# Screening data (PubChem BioAssay)
# This is a sample that favours compounds with a hit; in the whole collection about 1.9% have one here.
# IL2 activator – activators of IL-2. IL-2 activation reporter assay, cell-based qHTS; stimulated with anti-CD3/CD4/CD28 beads; in transgenic mouse T cells. activation, % (series mostly up to about 46 µM). 0.065% of 360,000 active. AID 652025; in the data active = activation above about 50%; inconclusive = mostly about 30% to 49%; also: 0% is about no effect
#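 First, unstimulated transgenic mouse T cells were exposed to compound for 60 min. Next, anti-CD3/anti-CD4-coated beads with anti-CD28 were added. Finally, after 18 h at 37 degrees C, EGFP and DsRed were imaged.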
# ClpP mod – qHTS Assay for Activators of ClpP; purified B. subtilis ClpP, FRET peptide cleavage, 20 min; Potency, µM (titrated, usually from 57.5 µM), for inactives: top-dose activity change, negative = active; AID 651965, 2013; ATP-dependent Clp protease proteolytic subunit (Bacillus subtilis (strain 168)), P80244; 1.9% of 340,000 active; active = well fitted falling curve with a large enough effect; inconclusive = small, poorly fitted or top-dose-only effect; inactive = no such curve, though single readings can be large or run the other way; also: potency is read from the fitted curve at half-maximal effect; the source files actives as falling curves though it sought activators and does not explain the sign; nearly all actives have a fitted effect of over 65% in size
#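 Purified B. subtilis ClpP, 10 microg/mL final in Tris/HCl pH8 with KCl, BSA, glycerol and Tween-20, cleaved an Abz/nitrotyrosine-quenched decapeptide. Fluorescence (ex 320, em 430) was read at 0 and 20 min at room temperature. Delta was normalized to 5.8 microM ADEP and DMSO/no-enzyme controls.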
# USP2a block – inhibitors of human ubiquitin-specific protease USP2a. USP2 core, Ub-CHOP2 coupled fluorogenic reporter, 485/531. Potency, µM (titrated, usually from 38.3 µM), for inactives: at the highest dose activity change, negative = inhibition, hits mostly inhibitors. 0.01% of 330,000 active. AID 463254;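 also: potency is read from the fitted curve at half-maximal effect; plate controls were DMSO wells for no effect and full inhibition by NEM control for full effect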
# Target sequence (O75604 whole entry, looked up): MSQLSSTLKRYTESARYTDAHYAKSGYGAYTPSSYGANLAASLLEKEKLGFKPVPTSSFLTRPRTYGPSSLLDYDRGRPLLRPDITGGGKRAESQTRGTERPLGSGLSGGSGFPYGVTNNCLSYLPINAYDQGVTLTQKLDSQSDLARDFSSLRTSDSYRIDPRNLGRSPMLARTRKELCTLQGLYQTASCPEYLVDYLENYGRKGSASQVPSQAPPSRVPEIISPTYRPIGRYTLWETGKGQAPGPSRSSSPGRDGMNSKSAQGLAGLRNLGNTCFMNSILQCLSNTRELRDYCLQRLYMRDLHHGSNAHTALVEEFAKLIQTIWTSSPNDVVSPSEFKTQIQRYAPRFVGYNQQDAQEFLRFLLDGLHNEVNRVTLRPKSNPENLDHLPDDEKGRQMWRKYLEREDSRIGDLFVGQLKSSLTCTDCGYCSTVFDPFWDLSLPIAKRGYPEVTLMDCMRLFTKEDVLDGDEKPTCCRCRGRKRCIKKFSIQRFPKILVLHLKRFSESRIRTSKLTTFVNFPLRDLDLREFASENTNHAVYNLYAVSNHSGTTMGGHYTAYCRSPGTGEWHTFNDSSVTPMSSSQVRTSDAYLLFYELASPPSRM
#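 Deubiquitinase activity read as fluorescence (485/531 nm) after Ub-CHOP2 cleavage activates the enterokinase reporter on its substrate; USP2 core 10nM, Ub-CHOP2 and substrate 25nM each, 30min compound preincubation then 60min RT; data normalized to NEM, curves fitted.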
# Integrin act MD – activates integrin-mediated alleviation for muscular dystrophy; alpha7betagal myoblasts, beta-gal FDG fluorescence, 48 h; Potency, µM (titrated, usually from 38.3 µM), without a hit: at the top dose activation, actives largely listed as activators; 0.064% of 350,000 active; AID 624291;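 also: potency is read from the fitted curve at half-maximal effect; 100% = response of the positive control SU9516; nearly all actives have a fitted effect of over 60% in size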
#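 alpha7betagal+/- myoblasts (passage 13, 250/well) treated 48 h at 37C with compounds at 1:260 dilution of DMSO stock. Lysed, then beta-galactosidase activity read as FDG fluorescence (ex 480/em 540) after 30 min, with pre-read for autofluorescence.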
# Pin1 inh – inhibitors of human Pin1 | Potency, µM (doses to about 115 µM), inactives show top-dose activity, negative = inhibition, hits mostly inhibitors | Pin1 FP peptide displacement, HiFluor488, 10 min | 0.009% of 390,000 active; active = well fitted inhibition curve with a large enough effect in the polarisation, with a control signal flat, not every such curve was filed as active; inconclusive = small, poorly fitted or top-dose-only effect, or effect the other way, or a change in a side signal; inactive = no such curve, though single readings can be large or run the other way; the % refers to the polarisation; also: potency is read from the fitted curve at half-maximal effect; % is scaled to controls: 0 for no effect and ±100 for the full control effect
# Target sequence (Q13526 whole entry, looked up): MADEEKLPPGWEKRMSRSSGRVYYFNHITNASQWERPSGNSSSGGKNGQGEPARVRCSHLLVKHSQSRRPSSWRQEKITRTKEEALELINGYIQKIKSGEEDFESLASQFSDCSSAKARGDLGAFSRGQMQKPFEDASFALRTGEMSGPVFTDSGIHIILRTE
# PKM2 activator – increases activity of human pyruvate kinase M2; P14618; purified PKM2, Kinase-Glo ATP luminescence, activation; response scale: 0% is enzyme alone, no compound; Potency, µM (titrated, usually from 57.5 µM), without a hit: at the highest dose activation, usual class: activators; 0.34% of 260,000 active; AID 1631; also: potency is read from the fitted curve at half-maximal effect; % is scaled to controls: 0 for no effect and ±100 for the full control effect; nearly all actives have a fitted effect of over 55% in size
#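 ATP formation by purified human PK-M2, quantified via coupled luciferase luminescence after 1 h at room temperature with 0.1 mM ADP and 0.5 mM PEP final.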
# Starred values were filed as active, the others as inactive; ? = inconclusive; nt = no result given; [ ] = remark or other dose. Unless noted, calls follow the shape of the dose curve; as a rule, active = well fitted curve in the direction sought with a large enough effect; inconclusive = small, poorly fitted or top-dose-only effect, or another doubt; inactive = no such curve, though single readings can be large; an effect the other way counts as inactive or inconclusive.
SMILES,IL2 activator,ClpP mod,USP2a block,Integrin act MD,Pin1 inh,PKM2 activator
Cc1ccc(SCC(CC(C)C)N2CCN(C)CCC2=O)cc1 (stereo unspecified),nt,nt,nt,nt,-4%,nt
CCOC(=O)c1c(N2C(=O)Nc3cc(Cl)c(Cl)cc3N2O)sc2c1CCCCC2,-1,16%,-20%,8%,54µM*,-1%
COc1ccccc1Nc1ncnc2scc(-c3ccc(F)cc3)c12,nt,28µM*,nt,nt,2%,nt
CN(C)c1ccc(C=Nc2ccccc2C(N)=O)cc1,1,25µM*,0%,-16%,2%,-11%
CCOc1ccc(-c2c(C#N)c(N)nc3sc(C(=O)c4ccccc4)c(N)c23)cc1,125*,1%,3%,-4%,?,-12%
CCCN1C(=O)c2ccccc2NC1c1ccc(OC)c(COc2ccc([N+](=O)[O-])c(C)c2)c1 (stereo unspecified),nt,-11%,nt,nt,6%,nt
CCc1ccc(C=O)cc1,nt,-5%,nt,nt,nt,nt
CCc1cc2c(NCCC(=O)O)nc(C)nc2s1,-3,28µM*,1%,-4%,-3%,-1%
Cc1cc2c(s1)c1cnn(Cc3ccc(-n4cncn4)cc3)c(=O)c1n2C,nt,nt,nt,nt,-1%,nt
Cc1ccc(-n2c(-c3ccccc3)nsc2=NC#N)cc1,nt,-1%,nt,nt,-6%,nt
Cc1ccc(C(=O)NC(C)CCc2ccccc2)cc1S(=O)(=O)N1CCOCC1 (stereo unspecified),0,28µM*,3%,8%,-1%,nt
CN(CCO)S(=O)(=O)c1ccc2c(c1)C(=NO)c1cc(S(=O)(=O)N(C)CCO)ccc1-2,2,nt,0%,5%,7%,14%
CN(C(=O)COc1ccccc1C(=O)Nc1ccccc1)c1ccccc1,nt,-4%,nt,nt,nt,nt
N#Cc1nc(-c2ccco2)oc1NCc1ccc(F)cc1,0,8.9µM*,4%,-19%,1%,2%
COc1ccc(S(=O)(=O)N2CCC(C(=O)c3ccc4c(c3)OCCO4)CC2)cc1,0,-5%,-3%,-9%,-1%,0%
NS(=O)(=O)c1ccc2c(c1)C(=NO)c1cc(S(N)(=O)=O)ccc1-2,-2,nt,0%,-20%,-8%,4µM*
COc1ccc2c(OC)cc(=O)n(C)c2c1,0,-8%,0%,2%,5%,-3%
Cc1nn(CCC#N)c2nc(-c3ccccc3)cc(C(F)(F)F)c12,2,32µM*,0%,-14%,-1%,-20%
COc1cc(-c2c(C#N)c(N)nc3c2CCCC3)ccc1O,-2,-6%,1%,16%,-2%,1%
COc1ccc(-c2nc3cc(NC(=O)CSc4ccc(C)cc4)ccc3o2)cc1,nt,4%,nt,nt,24%,nt
COC(=O)Cn1c(=NC(=O)c2cccc(OC)c2)sc2cc(OC)ccc21,-2,25µM*,-1%,11%,22%,6%
OC(c1ccc(OCc2ccccc2)cc1)c1nnc(-c2ccccc2)o1 (stereo unspecified),0,14µM*,5%,-55%,?,-4%
Cc1cccn2c(=O)c3cc(S(=O)(=O)c4ccccc4)c(=N)n(Cc4ccco4)c3nc12,0,-9%,1%,45%,?,25%
COc1cccc(/C=N/n2c(N)c(S(=O)(=O)c3cccs3)c3nc4ccccc4nc32)c1,-1,2.8µM*,3%,?,?,9%
COc1cc(NC(=O)c2cc3cccc(OC)c3o2)cc(C(=O)Nc2cccc(C(F)(F)F)c2)c1,0,25µM*,-1%,-26%,60%,0%
SMILES,IL2 activator,ClpP mod,USP2a block,Integrin act MD,Pin1 inh,PKM2 activator
Cc1ccc(S(=O)(=O)c2c(N)n(CC3CCOC3)c3nc4ccccc4nc23)cc1 (stereo unspecified),-1,13µM*,-1%,-6%,0%,4%
CCN1CCN(CCC(=O)Nc2ccccc2OC)CC1,-2,-2%,1%,-7%,-6%,3%
O=C1Cc2cc(S(=O)(=O)N3CCN(c4ccc(Cl)cc4)CC3)ccc2N1,nt,nt,nt,nt,-8%[230 µM],nt
CCCC(=O)N1CC(=O)Nc2ccc(C)cc2C1c1ccccc1 (stereo unspecified),-2,18µM*,3%,-7%,2%,nt
CCCn1c(-c2ccc(F)cc2)nc2c(NCCN(C)C)nc(C)nc21,nt,nt,nt,nt,nt,-32%
O=C(C[n+]1ccc2ccccc2c1)c1ccc(O)c(O)c1,nt,0%,nt,nt,nt,nt
CCCCNC(=O)c1ccc2c(c1)NC(=O)C(CS(=O)(=O)Cc1ccc(F)cc1Cl)N2 (stereo unspecified),nt,40µM*,nt,nt,?,nt
Cc1nc(CNC(=O)CC2C(=O)NCCN2Cc2ccc(F)cc2)cs1 (stereo unspecified),-1,0%,5%,-34%,-17%,8%
COc1ccc(OC)c(/C=C/c2cc3ccccc3cn2)c1,nt,-25%,nt,nt,nt,nt
Cc1nnc(NC(=O)CSc2ccc(-c3ccco3)nn2)s1,-2,nt,3%,-12%,?,20µM*
CNc1oc(-c2ccccc2F)nc1S(=O)(=O)c1ccc(C)cc1,-1,10µM*,-2%,6%,?,0%
CCCCn1c(SCn2nnc3ccccc3c2=O)nc2cc(S(N)(=O)=O)ccc21,0,-15%,3%,-28%,13%,6%
Cc1cc(SCC(=O)N2CCCC2=O)nc2c(C)cccc12,-3,1%,1%,20%,4%,nt
COc1cc2nc(NCc3ccccc3)n3nc(-c4ccccc4)nc3c2cc1OC,nt,-9%,nt,nt,1%,nt
CC1=NNC(=O)C1CC(=O)N/N=C/c1sccc1C (stereo unspecified),-2,nt,-3%,15%,0%,-6%
CC1(C)Cc2c(C#N)c(NCc3ccco3)nc(-c3ccco3)c2CO1,0,32µM*,0%,-40%,6%,16%
O=C1CCCN1CCC12CC3CC(CC(C3)C1)C2,-2,2%,0%,-21%,-4%,40µM*
COc1ccc(NC(=O)N2c3ccc(OC)cc3C(C)=CC2(C)C)cc1,-1,4%,4%,-34%,-1%,9%
COC(=O)C1CCCCN1C(=O)c1ccc2oc(C(C)C)nc2c1 (stereo unspecified),-4,-1%,-4%,-11%,-4%,1%
COc1ccc(-c2cc(-c3ccccc3)n3ncnc3n2)cc1,-1,32µM*,-1%,4%,0%,-7%
CCc1ccccc1NC(=O)NC1CCCCC1,0,3.2µM*,3%,2%,2%,-7%
Cc1c(C)c2cc(Cl)c(OCc3nn[nH]n3)cc2oc1=O,1,30%,0%,11%,1%,28µM*
CCCSc1nc(N)nc(-c2cccs2)c1C#N,0,25µM*,2%,5%,3%,-3%
Cc1cc(N(C)C)ccc1/C=C/c1ccnc2ccccc12,nt,-1%,nt,nt,nt,nt
